Screens as filed in PubChem BioAssay.
Compounds with a hit are over-represented: about 6.5% of the library has one in this group of screens.
FMDV inh – blocks foot and mouth disease virus; AID 1159524; 1.2% of 410,000 active; Potency, µM (highest dose often 57.9 µM), hits mostly inhibitors; FMDV antiviral cell-based qHTS; calls by dose curve; tested in HEK293T cells; note: read-out not given here; nearly all actives have a fitted effect of over 45% in size
Vaccinia Venus – inhibitors of vaccinia virus (Venus reporter) | Vaccinia virus Venus reporter expression, fluorescence | Potency, µM (highest dose often 36.5 µM), most hits filed as inhibitors | 0.46% of 330,000 active | AID 720580; calls by dose curve; tested in A549 cells; note: nearly all actives have a fitted effect of over 30% in size
HCMV antiviral – human cytomegalovirus inhibition; HFF cells, HCMV-luciferase reporter, 72 h; hits give low values; activity change, negative = inhibition, % at 57.5 µM; 4.5% of 410,000 active; in the data active = activity change below about -60%; inconclusive = no clear call, values can overlap the other calls; inactive = above about -39%
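Cell-based, HFFs, 1000 cells/well, 16 h 37C; cpds in DMSO + HCMV-luc, MOI 1 PFU/cell; 72 h 37C; OneGlo luminescence after 5 min RT; norm. to buffer vs Salinomycin 10uM.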
Marburg entry inh – inhibitors of Marburg virus binding or cell entry | 1.8% of 300,000 active | Potency, µM (highest dose often 37.8 µM), hits mostly inhibitors | Marburg virus pseudotyped entry inhibition, cell reporter | AID 540276; calls by dose curve; tested in HEK293 cells
VACV mCherry inh – inhibitors of vaccinia virus infection (mCherry reporter signal); AID 720579; Vaccinia virus mCherry reporter infection, fluorescence; Potency, µM (highest dose often 36.5 µM), actives largely listed as inhibitors; 0.63% of 310,000 active; calls by dose curve; tested in A549 cells; note: nearly all actives have a fitted effect of over 35% in size
Lassa entry inh – blocks Lassa virus binding to or entry into cells. Lassa virus pseudotype entry inhibition, cell reporter. Potency, µM (doses to about 37.9 µM), most hits filed as inhibitors. 1.2% of 300,000 active. AID 540256; calls by dose curve; tested in HEK293 cells; note: nearly all actives have a fitted effect of over 50% in size
Numbers stand for hits.

Screening CCc1cccc(NC(=O)CN(C)S(=O)(=O)c2ccc3c(c2)CCCN3C(C)=O)c1 returned FMDV inh inactive, Vaccinia Venus inactive, HCMV antiviral inactive, VACV mCherry inh inactive and Lassa entry inh inactive.
Cc1ccc(NC2CCCN(C(=O)c3ccc4[nH]ccc4c3)C2)cc1C (stereo not drawn) was read as FMDV inh inactive, Vaccinia Venus inactive, HCMV antiviral inactive, Marburg entry inh inactive, VACV mCherry inh inactive and Lassa entry inh inconclusive.
For COC(=O)c1cccc(N2C(=O)C[C@](Sc3ccc(OC)cc3)(C(=O)N3CCCC3)[C@H]2c2ccc(OC)cc2)c1 the results were HCMV antiviral inactive.
Cc1nc2scc(-c3ccc(C(C)(C)C)cc3)c2c(=O)n1N was read as FMDV inh inactive, Vaccinia Venus inactive, HCMV antiviral -78.1, Marburg entry inh inconclusive, VACV mCherry inh inactive and Lassa entry inh inactive.
`O=C(Nc1c(F)cccc1F)c1cnc(N2CCN(c3ccccn3)CC2)c2ccccc12` gave FMDV inh 13µM, HCMV antiviral inconclusive, Marburg entry inh inconclusive and Lassa entry inh inconclusive.
For COc1ccc(-n2c(CCNC(=O)c3ccc(-c4cccc(F)c4)cc3)nnc2SC)cc1 the results were FMDV inh inactive, Vaccinia Venus inactive and VACV mCherry inh inactive.
Screening Cc1cn2c(=O)cc(COC(=O)c3cccc(NC(=O)C(C)Oc4ccccc4)c3)nc2s1 (stereo not drawn) returned FMDV inh inactive, Vaccinia Venus inactive, HCMV antiviral -64, VACV mCherry inh inactive and Lassa entry inh inactive.
O=C(N/N=C/C=C/c1ccccc1)c1cc2c(ccc3ccccc32)o1 was read as FMDV inh inconclusive, Vaccinia Venus inactive, HCMV antiviral inconclusive, Marburg entry inh 4.5µM and Lassa entry inh 7.9µM.
`Cc1nn(CC(=O)O)c(C)c1C` gave FMDV inh inconclusive, HCMV antiviral -89.8, Marburg entry inh inactive and Lassa entry inh inactive.
For Cc1nc(CC(=O)c2ccc(O)cc2O)cs1 the results were FMDV inh inactive, HCMV antiviral inactive, Marburg entry inh inactive and Lassa entry inh inconclusive.
Screening CCOC(=O)N1CCN(c2ccnc3cc(Cl)ccc23)CC1 returned FMDV inh inactive, Vaccinia Venus inactive, HCMV antiviral -62.5, Marburg entry inh inconclusive, VACV mCherry inh inactive and Lassa entry inh inactive.
`COc1cc(/C=C(\C#N)C(=O)Nc2nnc(C(F)(F)F)s2)ccc1OCc1ccc(C(F)(F)F)cc1C(F)(F)F` gave Marburg entry inh inactive and Lassa entry inh 15µM.
O=C(COc1ccc([N+](=O)[O-])cc1)N1CCC(c2nc3ccccc3s2)CC1 was read as FMDV inh inconclusive, Vaccinia Venus inactive, HCMV antiviral -61, Marburg entry inh inconclusive, VACV mCherry inh inactive and Lassa entry inh inactive.
Screening CCOC(=O)c1cnc(-n2nc(C)cc2C)nc1Nc1ccc(OC)cc1 returned FMDV inh inactive, HCMV antiviral inactive, Marburg entry inh inconclusive and Lassa entry inh inconclusive.
For CCOC(=O)N1CCN(CC(O)COCCC23CC4CC(CC(C4)C2)C3)CC1 (stereo not drawn) the results were FMDV inh inconclusive, Vaccinia Venus inactive, HCMV antiviral -61.9, Marburg entry inh inconclusive and Lassa entry inh inactive.
`CN(C)C1CCN(Cc2cc(COCc3ccccc3)c3cccnc3c2O)C1` (stereo not drawn) gave FMDV inh inactive.
`Cc1ccc(S(=O)(=O)N2CCN(CC(=O)Nc3ccccc3Cl)CC2)cc1` gave FMDV inh inactive and HCMV antiviral inactive.
`COc1ccc([C@]23Cc4cc(OC)c(OC)cc4[C@H](O2)C2=C(CC4(CCCCC4)OC2=O)O3)cc1` gave Marburg entry inh inactive.
CCOC(=O)C1=CCN(S(=O)(=O)c2ccc(Br)cc2)C1c1cccc(Br)c1 (stereo not drawn) was read as HCMV antiviral inactive.
For O=C(O)[C@H]1[C@H](CO)[C@H]2Cn3c(cccc3=O)[C@@H]1N2S(=O)(=O)c1ccccc1F the results were HCMV antiviral inactive.
Screening CCCCC(CC)CN=C(N)NC(N)=NCCCCCCN=C(N)NC(N)=NCC(CC)CCCC (stereo not drawn) returned FMDV inh inconclusive, Vaccinia Venus 10µM and VACV mCherry inh inconclusive.
